Laboratory results from article PMC7862700, “An all-to-all approach to the identification of sequence-specific readers for epigenetic DNA modifications on cytosine”.

Tests used:
Assay in all cases: DAPPL (digital affinity profiling via proximity ligation, sequencing); 10 mM Tris-HCl pH 7.5, 50 mM NaCl, 1 mM DTT, 4% glycerol, room temperature, 30 min; GST-TFs on glutathione beads, 16-mer random dsDNA library, 0.1% formaldehyde crosslink after washing; high values mean tight binding
FLI1 = molecular target: T1, FLI1 (Homo sapiens, UniProt Q01543 1-452); conditions: protein: recombinant; tags: N-terminal GST; dsDNA, one strand shown
T1 sequence: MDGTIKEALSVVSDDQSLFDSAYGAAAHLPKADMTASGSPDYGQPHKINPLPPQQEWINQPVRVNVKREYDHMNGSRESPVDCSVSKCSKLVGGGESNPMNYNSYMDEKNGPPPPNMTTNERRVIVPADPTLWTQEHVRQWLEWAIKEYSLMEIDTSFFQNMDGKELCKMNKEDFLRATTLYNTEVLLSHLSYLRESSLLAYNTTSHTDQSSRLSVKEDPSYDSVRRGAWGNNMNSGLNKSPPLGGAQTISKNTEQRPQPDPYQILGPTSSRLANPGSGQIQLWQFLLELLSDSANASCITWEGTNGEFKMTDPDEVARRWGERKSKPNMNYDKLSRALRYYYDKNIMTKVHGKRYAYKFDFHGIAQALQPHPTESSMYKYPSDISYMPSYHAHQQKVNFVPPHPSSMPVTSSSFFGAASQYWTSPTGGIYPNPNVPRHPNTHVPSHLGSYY
Outline: (§1)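 Each value of binding signal is a hexamer's read frequency for a factor divided by the same hexamer's frequency in the tag-only sample. Barcoded, bead-captured GST fusions of human transcription factors made in yeast were pooled with that sample and incubated with 200 nmole of a random double-stranded 16-mer DNA library in Tris/NaCl/DTT/glycerol buffer at room temperature for 30 min. Washing, 0.1% formaldehyde crosslinking, proximity ligation, PCR and Illumina NextSeq500 sequencing followed.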

ELK1 = molecular target: T2, ELK1 (Homo sapiens, UniProt P19419 1-428); conditions: protein: recombinant; tags: N-terminal GST; dsDNA, one strand shown
T2 sequence: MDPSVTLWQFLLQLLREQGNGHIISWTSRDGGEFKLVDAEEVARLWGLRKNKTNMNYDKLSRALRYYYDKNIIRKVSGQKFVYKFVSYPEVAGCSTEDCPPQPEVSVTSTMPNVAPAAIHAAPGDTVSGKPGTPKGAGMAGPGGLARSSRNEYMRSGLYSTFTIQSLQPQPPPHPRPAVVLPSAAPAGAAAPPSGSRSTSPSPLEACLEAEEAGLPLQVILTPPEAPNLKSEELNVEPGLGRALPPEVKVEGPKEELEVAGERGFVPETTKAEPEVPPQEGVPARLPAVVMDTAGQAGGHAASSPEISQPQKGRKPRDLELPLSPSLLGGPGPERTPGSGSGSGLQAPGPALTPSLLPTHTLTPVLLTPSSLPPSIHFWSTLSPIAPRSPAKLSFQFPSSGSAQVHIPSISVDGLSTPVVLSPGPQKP
Outline: as §1

GABPA = molecular target: T3, GABPA (Homo sapiens, UniProt Q06546 1-454); conditions: protein: recombinant; tags: N-terminal GST; dsDNA, one strand shown
T3 sequence: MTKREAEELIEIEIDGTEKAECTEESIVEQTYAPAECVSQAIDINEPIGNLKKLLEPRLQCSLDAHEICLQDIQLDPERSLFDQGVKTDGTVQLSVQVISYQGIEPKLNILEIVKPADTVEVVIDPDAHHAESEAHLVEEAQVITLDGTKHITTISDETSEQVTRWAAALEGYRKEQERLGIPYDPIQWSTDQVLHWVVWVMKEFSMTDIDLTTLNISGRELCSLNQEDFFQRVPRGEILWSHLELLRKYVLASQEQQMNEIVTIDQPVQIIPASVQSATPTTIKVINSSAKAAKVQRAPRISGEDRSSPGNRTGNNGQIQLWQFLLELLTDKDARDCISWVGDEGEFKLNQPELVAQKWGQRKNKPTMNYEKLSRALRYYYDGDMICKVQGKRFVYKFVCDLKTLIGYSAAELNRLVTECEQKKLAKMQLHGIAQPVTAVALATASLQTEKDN
Outline: as §1

ERG = molecular target: T4, ERG (Homo sapiens, UniProt P11308 1-479); conditions: protein: recombinant; tags: N-terminal GST; dsDNA, one strand shown
T4 sequence: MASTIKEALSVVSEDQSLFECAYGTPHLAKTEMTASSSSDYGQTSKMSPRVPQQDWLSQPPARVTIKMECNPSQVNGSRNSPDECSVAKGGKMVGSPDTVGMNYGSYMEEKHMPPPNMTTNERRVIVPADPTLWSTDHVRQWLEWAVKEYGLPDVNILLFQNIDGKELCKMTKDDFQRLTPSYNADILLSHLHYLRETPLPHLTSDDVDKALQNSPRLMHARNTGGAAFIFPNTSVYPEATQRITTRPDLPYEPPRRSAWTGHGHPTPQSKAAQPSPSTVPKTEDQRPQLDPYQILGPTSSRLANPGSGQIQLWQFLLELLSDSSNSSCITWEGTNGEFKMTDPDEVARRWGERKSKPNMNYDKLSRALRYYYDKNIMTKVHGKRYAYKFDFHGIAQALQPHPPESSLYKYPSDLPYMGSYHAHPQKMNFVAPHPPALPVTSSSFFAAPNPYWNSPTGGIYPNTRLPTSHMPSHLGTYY
Outline: as §1

ELF1 = ELF1 (Homo sapiens, UniProt P32519 1-619); conditions: protein: recombinant; tags: N-terminal GST; dsDNA, one strand shown
Outline: as §1

EHF = molecular target: T5, EHF (Homo sapiens, UniProt Q9NZC4 1-300); conditions: protein: recombinant; tags: N-terminal GST; dsDNA, one strand shown
T5 sequence: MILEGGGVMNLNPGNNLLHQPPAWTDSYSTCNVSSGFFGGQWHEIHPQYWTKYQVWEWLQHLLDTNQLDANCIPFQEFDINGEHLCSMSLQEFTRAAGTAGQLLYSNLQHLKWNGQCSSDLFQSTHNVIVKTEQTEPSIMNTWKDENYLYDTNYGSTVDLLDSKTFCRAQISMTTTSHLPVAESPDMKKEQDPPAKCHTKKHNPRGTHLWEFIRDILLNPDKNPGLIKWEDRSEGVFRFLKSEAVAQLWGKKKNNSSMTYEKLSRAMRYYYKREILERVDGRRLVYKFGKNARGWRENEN
Outline: as §1

SPI1 = SPI1 (Homo sapiens, UniProt P17947 1-270); conditions: protein: recombinant; tags: N-terminal GST; dsDNA, one strand shown
Outline: as §1

SPIB = SPIB (Homo sapiens, UniProt Q01892 1-262); conditions: protein: recombinant; tags: N-terminal GST; dsDNA, one strand shown
Outline: as §1

ELK3 = molecular target: T6, ELK3 (Homo sapiens, UniProt P41970 1-407); conditions: protein: recombinant; tags: N-terminal GST; dsDNA, one strand shown
T6 sequence: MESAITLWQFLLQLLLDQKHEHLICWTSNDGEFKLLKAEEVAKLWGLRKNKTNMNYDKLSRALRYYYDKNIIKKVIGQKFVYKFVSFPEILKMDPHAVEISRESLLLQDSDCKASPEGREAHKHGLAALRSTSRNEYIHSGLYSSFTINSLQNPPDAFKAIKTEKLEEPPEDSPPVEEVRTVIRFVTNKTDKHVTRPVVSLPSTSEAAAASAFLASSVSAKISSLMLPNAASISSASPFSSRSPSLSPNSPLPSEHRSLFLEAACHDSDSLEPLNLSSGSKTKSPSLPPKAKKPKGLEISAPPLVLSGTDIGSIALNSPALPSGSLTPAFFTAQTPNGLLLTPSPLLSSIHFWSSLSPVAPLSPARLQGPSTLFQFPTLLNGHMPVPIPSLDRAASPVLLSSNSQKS
Outline: as §1

FEV = molecular target: T7, FEV (Homo sapiens, UniProt Q99581 1-238); conditions: protein: recombinant; tags: N-terminal GST; dsDNA, one strand shown
T7 sequence: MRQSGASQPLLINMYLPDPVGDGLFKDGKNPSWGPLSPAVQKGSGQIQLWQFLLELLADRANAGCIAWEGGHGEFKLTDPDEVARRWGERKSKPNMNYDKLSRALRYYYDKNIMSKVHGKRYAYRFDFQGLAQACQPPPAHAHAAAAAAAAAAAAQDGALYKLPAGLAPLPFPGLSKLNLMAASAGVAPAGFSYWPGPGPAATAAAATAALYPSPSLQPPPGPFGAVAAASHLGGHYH
Outline: as §1

ETV5 = ETV5 (Homo sapiens, UniProt P41161 1-510); conditions: protein: recombinant; tags: N-terminal GST; dsDNA, one strand shown
Outline: as §1

HSF1 = HSF1 (Homo sapiens, UniProt Q00613 1-529); conditions: protein: recombinant; tags: N-terminal GST; chain copies: 3; dsDNA, one strand shown
Outline: as §1

SPIC = molecular target: T8, SPIC (Homo sapiens, UniProt Q8N5J4 1-248); conditions: protein: recombinant; tags: N-terminal GST; dsDNA, one strand shown
T8 sequence: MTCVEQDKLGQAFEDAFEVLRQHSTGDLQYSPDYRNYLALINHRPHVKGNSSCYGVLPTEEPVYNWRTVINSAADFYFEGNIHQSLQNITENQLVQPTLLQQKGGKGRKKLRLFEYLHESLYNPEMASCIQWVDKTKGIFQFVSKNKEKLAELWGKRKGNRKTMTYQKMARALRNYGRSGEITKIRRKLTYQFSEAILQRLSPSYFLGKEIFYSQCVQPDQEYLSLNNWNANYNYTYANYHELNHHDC
Outline: as §1

ELF4 = ELF4 (Homo sapiens, UniProt Q99607 1-663); conditions: protein: recombinant; tags: N-terminal GST; dsDNA, one strand shown
Outline: as §1

ELK4 = molecular target: T9, ELK4 (Homo sapiens, UniProt P28324-2 1-405); conditions: protein: recombinant; tags: N-terminal GST; dsDNA, one strand shown
T9 sequence: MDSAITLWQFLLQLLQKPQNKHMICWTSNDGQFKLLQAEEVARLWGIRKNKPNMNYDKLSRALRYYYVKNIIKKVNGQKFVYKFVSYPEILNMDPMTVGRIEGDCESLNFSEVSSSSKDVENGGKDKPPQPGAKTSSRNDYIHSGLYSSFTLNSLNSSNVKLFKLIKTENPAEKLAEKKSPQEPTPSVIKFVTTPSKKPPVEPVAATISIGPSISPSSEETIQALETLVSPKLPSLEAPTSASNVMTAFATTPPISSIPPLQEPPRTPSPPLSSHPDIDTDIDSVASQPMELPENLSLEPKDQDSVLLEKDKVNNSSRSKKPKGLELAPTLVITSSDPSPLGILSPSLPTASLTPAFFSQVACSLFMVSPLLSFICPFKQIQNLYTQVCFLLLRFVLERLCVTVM
Outline: as §1

ETV2 = molecular target: T10, ETV2 (Homo sapiens, UniProt O00321 1-342); conditions: protein: recombinant; tags: N-terminal GST; dsDNA, one strand shown
T10 sequence: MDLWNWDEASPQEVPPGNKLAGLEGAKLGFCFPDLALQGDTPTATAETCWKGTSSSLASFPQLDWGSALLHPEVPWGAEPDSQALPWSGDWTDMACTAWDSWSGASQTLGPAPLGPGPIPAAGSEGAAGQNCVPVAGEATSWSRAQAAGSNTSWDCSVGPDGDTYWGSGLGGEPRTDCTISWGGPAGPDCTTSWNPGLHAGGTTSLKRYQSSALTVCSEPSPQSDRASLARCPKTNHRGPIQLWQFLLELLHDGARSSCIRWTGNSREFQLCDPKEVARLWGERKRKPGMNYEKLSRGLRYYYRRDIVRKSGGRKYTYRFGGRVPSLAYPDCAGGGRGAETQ
Outline: as §1

ELF3 = molecular target: T11, ELF3 (Homo sapiens, UniProt P78545 1-371); conditions: protein: recombinant; tags: N-terminal GST; dsDNA, one strand shown
T11 sequence: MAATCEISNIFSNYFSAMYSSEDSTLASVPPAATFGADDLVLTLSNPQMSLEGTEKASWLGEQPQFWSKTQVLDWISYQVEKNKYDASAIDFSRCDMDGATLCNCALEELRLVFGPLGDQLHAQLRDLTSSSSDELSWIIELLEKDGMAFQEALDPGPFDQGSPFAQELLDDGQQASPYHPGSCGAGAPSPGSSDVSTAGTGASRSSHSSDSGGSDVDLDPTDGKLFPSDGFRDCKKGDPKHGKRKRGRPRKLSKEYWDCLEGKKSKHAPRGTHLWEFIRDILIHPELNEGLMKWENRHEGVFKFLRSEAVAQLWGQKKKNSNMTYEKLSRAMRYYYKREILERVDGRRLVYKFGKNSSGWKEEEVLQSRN
Outline: as §1

CRX = CRX (Homo sapiens, UniProt O43186 1-299); conditions: protein: recombinant; tags: N-terminal GST; dsDNA, one strand shown
Outline: as §1

ETV1 = ETV1 (Homo sapiens, UniProt P50549 1-477); conditions: protein: recombinant; tags: N-terminal GST; dsDNA, one strand shown
Outline: as §1

HSF1, sequence (Q00613 whole entry): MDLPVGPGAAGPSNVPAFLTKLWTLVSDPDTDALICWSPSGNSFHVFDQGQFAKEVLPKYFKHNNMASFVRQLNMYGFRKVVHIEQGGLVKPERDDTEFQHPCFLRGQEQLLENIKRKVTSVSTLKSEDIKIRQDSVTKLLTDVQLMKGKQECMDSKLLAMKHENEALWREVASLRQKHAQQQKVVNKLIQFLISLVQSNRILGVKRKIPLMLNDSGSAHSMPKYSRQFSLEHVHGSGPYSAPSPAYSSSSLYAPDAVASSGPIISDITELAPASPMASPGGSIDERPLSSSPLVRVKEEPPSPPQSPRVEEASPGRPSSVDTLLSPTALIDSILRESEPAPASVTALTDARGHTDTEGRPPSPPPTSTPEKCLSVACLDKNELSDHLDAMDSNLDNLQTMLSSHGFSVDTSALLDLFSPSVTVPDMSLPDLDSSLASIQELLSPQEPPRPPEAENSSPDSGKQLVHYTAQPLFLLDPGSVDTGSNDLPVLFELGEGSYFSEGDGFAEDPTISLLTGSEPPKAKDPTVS
ELF1, sequence (P32519 whole entry): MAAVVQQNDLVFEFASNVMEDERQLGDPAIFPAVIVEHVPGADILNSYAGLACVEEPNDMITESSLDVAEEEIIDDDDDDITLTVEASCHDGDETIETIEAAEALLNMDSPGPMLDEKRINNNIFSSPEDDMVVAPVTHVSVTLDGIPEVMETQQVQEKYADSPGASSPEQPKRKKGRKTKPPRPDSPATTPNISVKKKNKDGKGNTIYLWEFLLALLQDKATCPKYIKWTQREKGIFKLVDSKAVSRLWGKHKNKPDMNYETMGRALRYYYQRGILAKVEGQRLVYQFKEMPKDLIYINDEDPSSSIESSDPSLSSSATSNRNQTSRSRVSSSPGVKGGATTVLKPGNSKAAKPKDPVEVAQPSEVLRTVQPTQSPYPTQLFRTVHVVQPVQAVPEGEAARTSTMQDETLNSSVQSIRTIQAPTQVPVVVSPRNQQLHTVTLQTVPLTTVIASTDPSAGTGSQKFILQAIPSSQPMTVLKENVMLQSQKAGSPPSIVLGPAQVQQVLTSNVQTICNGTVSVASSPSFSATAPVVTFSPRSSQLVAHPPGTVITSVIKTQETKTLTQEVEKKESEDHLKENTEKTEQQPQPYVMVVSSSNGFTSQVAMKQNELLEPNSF
ELF4, sequence (Q99607 whole entry): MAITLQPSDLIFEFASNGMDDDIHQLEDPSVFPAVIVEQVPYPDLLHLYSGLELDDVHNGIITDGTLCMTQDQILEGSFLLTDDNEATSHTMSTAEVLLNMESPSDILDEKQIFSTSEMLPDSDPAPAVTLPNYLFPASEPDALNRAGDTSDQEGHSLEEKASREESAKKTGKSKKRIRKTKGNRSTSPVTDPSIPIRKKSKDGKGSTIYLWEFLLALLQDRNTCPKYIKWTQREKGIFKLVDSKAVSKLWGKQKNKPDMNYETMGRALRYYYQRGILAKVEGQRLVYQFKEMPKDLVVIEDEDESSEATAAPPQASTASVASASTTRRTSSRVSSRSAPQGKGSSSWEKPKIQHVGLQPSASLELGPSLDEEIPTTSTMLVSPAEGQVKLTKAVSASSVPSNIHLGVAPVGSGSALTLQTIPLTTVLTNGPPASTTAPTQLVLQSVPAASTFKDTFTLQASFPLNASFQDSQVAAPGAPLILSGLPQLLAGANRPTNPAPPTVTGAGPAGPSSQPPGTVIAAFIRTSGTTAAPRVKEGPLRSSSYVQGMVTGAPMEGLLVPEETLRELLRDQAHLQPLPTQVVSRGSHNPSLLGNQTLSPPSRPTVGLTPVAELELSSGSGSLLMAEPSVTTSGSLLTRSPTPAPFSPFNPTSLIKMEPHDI
SPIB, sequence (Q01892 whole entry): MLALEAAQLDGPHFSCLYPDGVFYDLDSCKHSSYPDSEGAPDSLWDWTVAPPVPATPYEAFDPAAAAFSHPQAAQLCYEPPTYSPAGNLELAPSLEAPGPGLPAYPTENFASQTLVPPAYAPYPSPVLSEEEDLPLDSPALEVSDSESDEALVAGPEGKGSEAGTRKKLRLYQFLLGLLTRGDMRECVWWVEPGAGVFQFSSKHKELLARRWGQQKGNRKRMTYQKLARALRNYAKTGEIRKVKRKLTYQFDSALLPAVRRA
ETV5, sequence (P41161 whole entry): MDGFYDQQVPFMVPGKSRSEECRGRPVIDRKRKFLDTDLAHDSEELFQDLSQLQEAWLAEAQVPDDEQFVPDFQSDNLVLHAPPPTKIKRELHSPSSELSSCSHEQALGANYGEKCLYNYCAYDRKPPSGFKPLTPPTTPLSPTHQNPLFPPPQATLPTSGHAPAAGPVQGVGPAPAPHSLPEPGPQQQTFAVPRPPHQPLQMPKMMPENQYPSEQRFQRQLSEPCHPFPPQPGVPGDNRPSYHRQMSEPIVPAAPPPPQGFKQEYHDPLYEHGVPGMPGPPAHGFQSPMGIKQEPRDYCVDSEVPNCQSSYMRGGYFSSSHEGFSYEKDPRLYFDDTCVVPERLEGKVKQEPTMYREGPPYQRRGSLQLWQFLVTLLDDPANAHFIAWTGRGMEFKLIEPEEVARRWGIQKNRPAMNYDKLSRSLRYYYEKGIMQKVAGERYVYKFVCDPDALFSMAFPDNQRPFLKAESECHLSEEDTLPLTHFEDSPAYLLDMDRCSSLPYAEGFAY
CRX, sequence (O43186 whole entry): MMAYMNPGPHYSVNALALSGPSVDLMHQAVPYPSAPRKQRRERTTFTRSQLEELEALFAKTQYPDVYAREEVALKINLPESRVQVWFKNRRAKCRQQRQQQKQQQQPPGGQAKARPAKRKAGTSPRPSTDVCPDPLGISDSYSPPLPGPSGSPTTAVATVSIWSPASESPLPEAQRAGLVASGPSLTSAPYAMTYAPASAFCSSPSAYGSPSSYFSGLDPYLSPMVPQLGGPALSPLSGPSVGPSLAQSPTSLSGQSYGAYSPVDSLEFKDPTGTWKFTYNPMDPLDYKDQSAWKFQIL
ETV1, sequence (P50549 whole entry): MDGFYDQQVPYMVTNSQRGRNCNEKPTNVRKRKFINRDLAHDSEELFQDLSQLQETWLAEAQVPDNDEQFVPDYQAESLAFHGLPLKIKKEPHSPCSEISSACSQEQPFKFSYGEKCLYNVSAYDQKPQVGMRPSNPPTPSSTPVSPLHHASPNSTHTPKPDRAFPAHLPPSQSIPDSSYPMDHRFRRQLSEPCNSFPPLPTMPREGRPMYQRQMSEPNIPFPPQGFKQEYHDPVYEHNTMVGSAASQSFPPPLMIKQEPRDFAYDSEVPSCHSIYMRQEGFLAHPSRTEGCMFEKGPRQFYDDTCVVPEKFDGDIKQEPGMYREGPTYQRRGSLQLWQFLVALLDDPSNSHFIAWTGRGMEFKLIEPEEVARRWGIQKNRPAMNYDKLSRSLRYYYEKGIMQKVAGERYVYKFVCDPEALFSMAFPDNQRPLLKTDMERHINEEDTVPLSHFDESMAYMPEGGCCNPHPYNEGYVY

Which binding signal (FLI1) does the source give for CTGGTA here?
Its binding signal is 1.3 fold enrichment (6-mer frequency, TF over GST control).

What about the binding signal (ELK1) of the same sequence?
Its binding signal is 1.34 fold enrichment (6-mer frequency, TF over GST control).

What about the binding signal (GABPA) of the same sequence?
The binding signal was 1.29 fold enrichment (6-mer frequency, TF over GST control).

What about the binding signal (ERG) of the same sequence?
The binding signal was 1.4 fold enrichment (6-mer frequency, TF over GST control).

And the binding signal (ELF1)?
Its binding signal is 1.38 fold enrichment (6-mer frequency, TF over GST control).

And the binding signal (EHF)?
Its binding signal is 1.4 fold enrichment (6-mer frequency, TF over GST control).

What about the binding signal (SPI1) of the same sequence?
Its binding signal is 1.33 fold enrichment (6-mer frequency, TF over GST control).

And the binding signal (SPIB)?
The binding signal was 1.4 fold enrichment (6-mer frequency, TF over GST control).

What about the binding signal (ELK3) of the same sequence?
The binding signal was 1.35 fold enrichment (6-mer frequency, TF over GST control).

And the binding signal (FEV)?
Its binding signal is 1.23 fold enrichment (6-mer frequency, TF over GST control).

What about the binding signal (ETV5) of the same sequence?
Its binding signal is 1.25 fold enrichment (6-mer frequency, TF over GST control).

And the binding signal (HSF1)?
Its binding signal is 1.75 fold enrichment (6-mer frequency, TF over GST control).

And the binding signal (SPIC)?
The binding signal was 1.28 fold enrichment (6-mer frequency, TF over GST control).

And the binding signal (ELF4)?
The binding signal was 1.4 fold enrichment (6-mer frequency, TF over GST control).

And the binding signal (ELK4)?
Its binding signal is 1.29 fold enrichment (6-mer frequency, TF over GST control).

And the binding signal (ETV2)?
Its binding signal is 1.41 fold enrichment (6-mer frequency, TF over GST control).

What about the binding signal (ELF3) of the same sequence?
The binding signal was 1.2 fold enrichment (6-mer frequency, TF over GST control).

And the binding signal (CRX)?
The binding signal was 1.38 fold enrichment (6-mer frequency, TF over GST control).

And the binding signal (ETV1)?
Its binding signal is 1.24 fold enrichment (6-mer frequency, TF over GST control).
